# Measured values from ChEMBL document CHEMBL3988442, “University of Dundee, Small-Polar-MMV Screening Library” (2021).
# Hit rate of the full screen: of about 48,000 compounds, about 13,000 (27%) showed an effect of 50% or more. The list shows a part of the results.
# Test system: Wolbachia pipientis
# Test: Anti-Wolbachia Cell-Based Screen
# Assay type: functional
# Set-up: scale not given: in the data most compounds retested in dose-response had high values
# Conditions: 5 µM
row,SMILES,Percent Effect [%]
1,Cc1nc(N2CCC(C(O)c3nccn3C)CC2)c2sccc2n1 (stereo unspecified),-1.351
2,O=C(NC1CC1)C1CCN(c2cccc(C(F)(F)F)n2)CC1,-5.657
3,CN(Cc1cccs1)C1CCC[C@@H]2CN(C(=O)c3cccn3C)C[C@H]12 (stereo partly specified),17.98
4,CN(CC(=O)NCc1ccccn1)C1CCCN(c2cccnn2)C1 (stereo unspecified),106.6
5,OCC1CCCCN1Cc1nc(Cc2cccc(F)c2)no1 (stereo unspecified),-3.414
6,CS(=O)(=O)NC[C@]12COC[C@H]1CN(C(=O)C1CCSCC1)C2,57.64
7,CC(C)COC(C)C(=O)N1CCCC1 (stereo unspecified),-7.961
8,O=C(O)CN(C(=O)c1ccccc1)[C@H]1C[C@H]2CCOC[C@H]2C1,112.1
9,COCCC1(C(=O)O)CCCN(CCOCc2ccccc2)C1 (stereo unspecified),2.553
10,Cc1noc(C2(C)CCCN(C(=O)C(C)C)C2)n1 (stereo unspecified),123
11,CCc1nc(C)c(C(=O)NCCNc2ncnc3sccc23)s1,-61.04
12,CC(C)(C)c1n[nH]c(C2CN(C(=O)Cn3ccccc3=O)CCO2)n1 (stereo unspecified),103.2
13,O=C1OCCN1Cc1cc(C(F)(F)F)ccc1F,-10.76
14,Cc1cc(CN2CCN(CC3CC3)[C@@H]3CS(=O)(=O)C[C@@H]32)cc(C)c1O,22.76
15,CCc1ccc(CNC(=O)CCNc2ncccn2)s1,5.252
16,N#Cc1cn(C2CC2)c(=O)n(Cc2noc(-c3ccsc3)n2)c1=O,-8.2
17,Cc1ccc(NC(=O)C2CSCN2C(=O)c2cc[nH]n2)c(C)c1 (stereo unspecified),9.143
18,COc1cccc(CN2C[C@H]3CC[C@H]2C3)c1OCCN1CCOCC1,3.067
19,CC(CC(=O)Nc1ncn(CC(=O)NCc2ccccc2)n1)C1CC1 (stereo unspecified),-9.655
20,CCCN(Cc1ccccc1C)C(CC)CO (stereo unspecified),3.002
21,OC(CN1CCCc2ccc(F)cc21)Cn1cccn1 (stereo unspecified),-5.11

row,SMILES,Percent Effect [%]
1,Cc1nc(N2CCN(S(C)(=O)=O)CC2)cc(-n2cnc(C)c2C)n1,-12.66
2,Cl.O[C@@H]1CN(Cc2ccc(F)c(F)c2)CC[C@H]1NCc1ccccn1,84.03
3,Cc1ccc(OCCNC(=O)C(C)n2cncn2)cc1 (stereo unspecified),-5.656
4,CC(C)CNC(=O)CCN1C(=O)CCc2cc(F)ccc21,-21.96
5,Cc1cc(C)cc(C(=O)NCc2ncnn2C)c1,-13.46
6,O=C(CC1CC1)N1CCCn2nnc(CNc3ncccn3)c2C1,92.45
7,COc1cc(CC(O)CC#N)c(OC)c2c1OCO2 (stereo unspecified),-11.73
8,Cc1ncccc1NC(=O)C1=NOC2(CCN(Cc3nccs3)C2)C1 (stereo unspecified),10.83
9,Cc1noc(C)c1CCC(=O)NCCc1cccs1,18.14
10,CN(CCc1ccccn1)C(=O)Nc1cc(C(F)(F)F)c[nH]c1=O,14.36
11,CCn1cc2c(n1)CN(S(=O)(=O)c1cn(C)cn1)CC2COC.O=C(O)C(F)(F)F (stereo unspecified),-7.552
12,Cc1nnc(C(C)N(C)Cc2c(C)nn(-c3ccccc3)c2C)o1 (stereo unspecified),2.363
13,Cn1ccc(NC(=O)CN2C[C@H]3CC[C@@H]2CN(Cc2ccccn2)C3)n1,-23.26
14,COc1ccccc1Oc1ncccc1CNC(=O)[C@@H](C)NC(C)=O,-4.174
15,CS(=O)(=O)NC1CCCN(C(=O)NCc2ccoc2)C1 (stereo unspecified),92.13
16,CN1CC=C(CCN(C)C(=O)CCc2ccccc2)CC1,90.24
17,O=C(Cc1ccccn1)N1CCc2ncnc(N3CCCC3)c2CC1.O=C(O)C(F)(F)F,-1.895
18,CC(C)(O)CCc1ccc(C(=O)N2CCN(CC(F)(F)F)CC2)cc1,0.1309
19,CN(C)S(=O)(=O)N1CC[C@]2(O)CCN(c3ncccn3)C[C@@H]2C1,8.402
20,N#CC1COCCN1S(=O)(=O)c1ccc2c(c1)CCC2 (stereo unspecified),4.042
21,Cn1ncc2c1C(COCC1CC1)CN(Cc1ccsc1)C2 (stereo unspecified),99.94

row,SMILES,Percent Effect [%]
1,CC(C)n1ccnc1C1CCCN(c2ccncc2F)C1 (stereo unspecified),20.23
2,COCC(=O)N1CCC(C(=O)Nc2ccc(C(C)=O)cc2)CC1,-27.44
3,Cc1cccc(CN2CCN(C(=O)[C@@H]3CSCN3C)CC2)c1,0.2793
4,CC(C)c1n[nH]c(C2CN(Cc3nnc(C4CC4)n3C)CCO2)n1 (stereo unspecified),4.048
5,O=C1CCc2cc(S(=O)(=O)NCc3cc4n(n3)CCNC4)ccc2N1,-63.18
6,Cc1csc(CNC(=O)NCC2(c3ccc4c(c3)OCO4)CC2)n1,126.6
7,Cc1nn(C)cc1NC(=O)CC1CCN(C(=O)Cc2ccccc2)CC1,152.2
8,CN(C)CCN1CC(C(=O)NCc2cn3cccnc3n2)CC1=O (stereo unspecified),-11.69
9,CC(=O)NCc1ccc(S(=O)(=O)NC(=O)c2ccc3c(c2)COC3)s1,-2.938
10,O=C(O)C(F)(F)F.c1cncc(N2CCCn3nnc(COCC4CC4)c3C2)c1,122.7
11,Cc1ccc(NCc2cncc3c2CCN(Cc2ccccn2)C3)nn1.Cl.Cl,108.9
12,Cc1cc(C(C)NC(=O)CCN2C(=O)c3ccccc3C2=O)c(C)o1 (stereo unspecified),-2.425
13,O=C(NCc1cccnc1)NCC(O)c1ccccc1C(F)(F)F (stereo unspecified),-3.866
14,COc1ccccc1CN1CC[C@]2(C[C@@H](OCC(=O)N(C)C)CO2)C1.O=C(O)C(F)(F)F,-8.079
15,COC(=O)CCCNC(=O)c1cc(COc2cncc(Cl)c2)on1,3.929
16,Cc1noc(CNc2ccc(C(=O)N3CCCC(C)C3)cc2C)n1 (stereo unspecified),71.8
17,O=CO.c1nc(CN2CCCC(Cc3ccc(NC4CCCC4)nn3)C2)c[nH]1 (stereo unspecified),168.2
18,Cc1ccc(Cl)c(NC(=O)NC2(C)CCOC2)c1 (stereo unspecified),-14.51
19,O=C(O)C(F)(F)F.O=C(O)CCC(=O)N1CCN(CC2CC2)c2ncccc2C1,-20.91
